10 compounds from PubChem BioAssay (NCI) can be followed below.

Experiment [1] in a line: NCI Yeast Anticancer Drug Screen. Data for the rad50 strain (AID 155).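 Also: 0% = growth of vehicle-only cultures of the same strain.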 As to conditions: S. cerevisiae rad50 strain growth inhibition, active compounds read high. In outline:
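Genetically altered yeast (DNA repair pathway); compound treatment; growth inhibition vs vehicle ctrl.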

Experiment [2] is described as follows: NCI Yeast Anticancer Drug Screen. Data for the mec2-1 strain (AID 157). The conditions noted are these: S. cerevisiae mec2-1 strain, active compounds read high. In outline: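 Mutant yeast (mec2-1) grown with compound; growth inhibition relative to vehicle control reported.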
Experiment [3] in a line: NCI Yeast Anticancer Drug Screen. Data for the sgs1 mgt1 strain (AID 161).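 Also: 0% = growth of cultures given vehicle only.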 The conditions noted are these: S. cerevisiae sgs1 mgt1 strain, active compounds read high. The essentials: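 Growth of a repair-deficient yeast mutant was monitored after compound treatment and expressed as inhibition relative to vehicle-treated cultures.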
The nature of experiment [4]: NCI Yeast Anticancer Drug Screen. Data for the cln2 rad14 strain (AID 165).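 Also: 0% = growth equal to vehicle treated cultures.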 As to conditions: S. cerevisiae cln2 rad14 strain, active compounds read high. The essentials:
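Readout is yeast growth inhibition versus vehicle-treated controls, using a strain with cln2 and rad14 alterations exposed to compound.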

A short description of experiment [5]: NCI Yeast Anticancer Drug Screen. Data for the bub3 strain (AID 167). The conditions noted are these: S. cerevisiae bub3 mutant strain, active compounds read high. In outline:
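Yeast carrying a defined mutation is treated with each compound, and growth is compared with that of vehicle-exposed cells to give inhibition.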

Experiment [6] is described as follows: NCI Yeast Anticancer Drug Screen. Data for the mlh1 rad18 strain (AID 175). As to conditions: S. cerevisiae mlh1 rad18 strain growth inhibition, active compounds read high. In outline: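 Genetically defined yeast (DNA repair-deficient) exposed to compounds; growth inhibition determined relative to vehicle.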
The mark [7] stands for this setting: at 5.0 µM (retest, dose inferred, filed as 0.5).
[8] abbreviates: at 50.0 µM (retest, dose inferred, filed as 5.0).

SMILES strings stand for the structures. The panel holds about 79,000 compounds, 15% with a hit somewhere; the sample as a whole holds those more often. A number with no mark means an inactive call. The source made the active and inactive calls. Rule as the data show it: active = growth inhibition above about 70%; inactive = the rest.

As to `CC1CCC2(OC1)OC1C(O)C3C4CCC5CC(OC6OC(CO)C(OC7OC(CO)C(O)C(OC8OCC(O)C(O)C8O)C7OC7OC(CO)C(O)C(OC8OC(CO)C(O)C(O)C8O)C7O)C(O)C6O)C(O)CC5(C)C4CCC3(C)C1C2C` (stereo not drawn), the growth inhibition is 95% (active) in experiment [1] (setting [7]); 99% (active) in experiment [1] (setting [8]); 93.2% (active) in experiment [1] (at 50.0 µM); 97% (active) in experiment [2] (setting [7]); 99% (active) in experiment [2] (setting [8]); 94% (active) in experiment [2] (at 50.0 µM). Further, the growth inhibition in experiment [3] (setting [7]) was 93% (active); in experiment [3] (setting [8]) it was 99% (active); in experiment [3] (at 50.0 µM), 93.8% (active); in experiment [4] (setting [7]) it was 72% (active); in experiment [4] (setting [8]) it was 99% (active); in experiment [4] (at 50.0 µM), 92.3% (active). Further, the growth inhibition was 97% (active) in experiment [5] (setting [7]); 99% (active) in experiment [5] (setting [8]); 93.2% (active) in experiment [5] (at 50.0 µM); 96% (active) in experiment [6] (setting [7]); 98% (active) in experiment [6] (setting [8]); 88% (active) in experiment [6] (at 50.0 µM).

In the case of `c1ccc2c(c1)[O][Sn][O]2`, the growth inhibition is 0% in experiment [1] (setting [7]); 6% in experiment [1] (setting [8]); 98.8% (active) in experiment [1] (at 50.0 µM); 1% in experiment [2] (setting [7]); 3% in experiment [2] (setting [8]); 99.2% (active) in experiment [2] (at 50.0 µM). The growth inhibition in experiment [3] (setting [7]) was -1%; in experiment [3] (setting [8]) it was 1%; in experiment [3] (at 50.0 µM), 39.8%; in experiment [4] (setting [7]) it was 0%; in experiment [4] (setting [8]), -1%; in experiment [4] (at 50.0 µM), 98.8% (active). In addition, the growth inhibition in experiment [5] (setting [7]) was -1%; in experiment [5] (setting [8]) it was 2%; in experiment [5] (at 50.0 µM) it was 99.4% (active); in experiment [6] (setting [7]), 1%; in experiment [6] (setting [8]) it was 3%; in experiment [6] (at 50.0 µM), 99% (active).

For the compound `Cc1cc(C)c(C[N+](C)(C)C)c(C)c1C`, the growth inhibition in experiment [1] (setting [7]) is 82% (active); in experiment [1] (setting [8]), 98% (active); in experiment [1] (at 50.0 µM), 98.5% (active); in experiment [2] (setting [7]), 57%; in experiment [2] (setting [8]), 99% (active); in experiment [2] (at 50.0 µM), 99.7% (active). Also, the growth inhibition in experiment [3] (setting [7]) was 86% (active); in experiment [3] (setting [8]), 98% (active); in experiment [3] (at 50.0 µM), 99.7% (active); in experiment [4] (setting [7]), 75% (active); in experiment [4] (setting [8]) it was 98% (active); in experiment [4] (at 50.0 µM), 98.7% (active). Further, the growth inhibition in experiment [5] (setting [7]) was 78% (active); in experiment [5] (setting [8]), 98% (active); in experiment [5] (at 50.0 µM), 99.4% (active).

Regarding `CC(C)CCC1(CCSC(=O)S)C(=O)NC(=O)NC1=O`, the growth inhibition in experiment [1] (setting [7]) was -4%; in experiment [1] (setting [8]), 77% (active); in experiment [1] (at 50.0 µM), 85.3% (active); in experiment [2] (setting [7]) it was 0%; in experiment [2] (setting [8]), 62%; in experiment [2] (at 50.0 µM), 8.3%. In addition, the growth inhibition in experiment [3] (setting [7]) was 4%; in experiment [3] (setting [8]), 67%; in experiment [3] (at 50.0 µM), 25.8%; in experiment [4] (setting [7]) it was -4%; in experiment [4] (setting [8]) it was 21%; in experiment [4] (at 50.0 µM), -37.2%. The growth inhibition in experiment [5] (setting [7]) was -4%; in experiment [5] (setting [8]), 65%; in experiment [5] (at 50.0 µM), 19.8%.

As to `C/C=C1/C(=O)O[C@]23C=C[C@@H]4C(C(=O)OC)=CO[C@H](O[C@@H]12)[C@@H]43`, the growth inhibition in experiment [1] (setting [7]) was 28%; in experiment [1] (setting [8]) it was 82% (active); in experiment [1] (at 50.0 µM), 91.9% (active); in experiment [2] (setting [7]) it was 41%; in experiment [2] (setting [8]), 98% (active); in experiment [2] (at 50.0 µM), 93.8% (active). For the same compound, the growth inhibition in experiment [3] (setting [7]) is 63%; in experiment [3] (setting [8]), 98% (active); in experiment [3] (at 50.0 µM) it was 93.6% (active); in experiment [4] (setting [7]) it was 32%; in experiment [4] (setting [8]) it was 64%; in experiment [4] (at 50.0 µM), 89.5% (active). Moreover, the growth inhibition in experiment [5] (setting [7]) is 61%; in experiment [5] (setting [8]), 96% (active); in experiment [5] (at 50.0 µM), 92.5% (active).

For `C[N+](C)(C)CC1Cc2ccccc2C1=O` (stereo not drawn), the growth inhibition in experiment [1] (setting [7]) is 25%; in experiment [1] (setting [8]), 98% (active); in experiment [1] (at 50.0 µM), 90% (active); in experiment [2] (setting [7]) it was 20%; in experiment [2] (setting [8]), 99% (active); in experiment [2] (at 50.0 µM) it was 93.2% (active). For the same compound, the growth inhibition in experiment [3] (setting [7]) is 14%; in experiment [3] (setting [8]) it was 99% (active); in experiment [3] (at 50.0 µM) it was 92% (active); in experiment [4] (setting [7]), 10%; in experiment [4] (setting [8]) it was 85% (active); in experiment [4] (at 50.0 µM) it was 90.5% (active). The growth inhibition was 32% in experiment [5] (setting [7]); 99% (active) in experiment [5] (setting [8]); 91.5% (active) in experiment [5] (at 50.0 µM); 26% in experiment [6] (setting [7]); 99% (active) in experiment [6] (setting [8]); 92.5% (active) in experiment [6] (at 50.0 µM).

For the compound `Nc1nc(N)c(-c2ccc(Cl)c(Cl)c2)c(COc2ccc(CNC(=O)Nc3cccc(S(=O)(=O)F)c3)cc2Cl)n1`, the growth inhibition in experiment [1] (setting [7]) is 2%; in experiment [1] (setting [8]), 11%; in experiment [1] (at 50.0 µM) it was 26.8%; in experiment [2] (setting [7]), -5%; in experiment [2] (setting [8]), 10%; in experiment [2] (at 50.0 µM), 58.9%. Moreover, the growth inhibition is -4% in experiment [3] (setting [7]); 6% in experiment [3] (setting [8]); 74.8% (active) in experiment [3] (at 50.0 µM); -6% in experiment [4] (setting [7]); 11% in experiment [4] (setting [8]); -4.6% in experiment [4] (at 50.0 µM). The growth inhibition was 0% in experiment [5] (setting [7]); 20% in experiment [5] (setting [8]); 13.2% in experiment [5] (at 50.0 µM); 2% in experiment [6] (setting [7]); 42% in experiment [6] (setting [8]); 66.4% in experiment [6] (at 50.0 µM).

`O=[N+]([O-])/C=C/c1ccccc1Cl`: the growth inhibition is 91% (active) in experiment [1] (setting [7]); 98% (active) in experiment [1] (setting [8]); 90.8% (active) in experiment [1] (at 50.0 µM); 99% (active) in experiment [2] (setting [7]); 99% (active) in experiment [2] (setting [8]); 92.8% (active) in experiment [2] (at 50.0 µM). Also, the growth inhibition was 67% in experiment [3] (setting [7]); 98% (active) in experiment [3] (setting [8]); 93.3% (active) in experiment [3] (at 50.0 µM); 68% in experiment [4] (setting [7]); 98% (active) in experiment [4] (setting [8]); 92.2% (active) in experiment [4] (at 50.0 µM). The results for the growth inhibition in experiment [5] (setting [7]), in experiment [5] (setting [8]) and in experiment [5] (at 50.0 µM) were 98% (active), 99% (active) and 91% (active), respectively.

For the compound `CCCCCN1C(=O)C2C(C1=O)C1(Cl)C(Cl)=C(Cl)C2(Cl)C1(Cl)Cl` (stereo not drawn), the growth inhibition in experiment [1] (setting [7]) was 37%; in experiment [1] (setting [8]) it was 95% (active); in experiment [1] (at 50.0 µM), 97% (active); in experiment [2] (setting [7]) it was 35%; in experiment [2] (setting [8]) it was 97% (active); in experiment [2] (at 50.0 µM) it was 96.4% (active). Also, the growth inhibition was 16% in experiment [3] (setting [7]); 95% (active) in experiment [3] (setting [8]); 96.4% (active) in experiment [3] (at 50.0 µM); 16% in experiment [4] (setting [7]); 95% (active) in experiment [4] (setting [8]); 95.2% (active) in experiment [4] (at 50.0 µM). The growth inhibition is 12% in experiment [5] (setting [7]); 96% (active) in experiment [5] (setting [8]); 97.5% (active) in experiment [5] (at 50.0 µM); 33% in experiment [6] (setting [7]); 96% (active) in experiment [6] (setting [8]); 95.6% (active) in experiment [6] (at 50.0 µM).

Regarding `C/C(=N/NC(N)=S)c1ccc(Cl)cc1`, the growth inhibition in experiment [1] (setting [7]) is 9%; in experiment [1] (setting [8]), 94% (active); in experiment [1] (at 50.0 µM), 96.5% (active); in experiment [2] (setting [7]) it was -17%; in experiment [2] (setting [8]), 89% (active); in experiment [2] (at 50.0 µM), 97.1% (active). The growth inhibition in experiment [3] (setting [7]) was 5%; in experiment [3] (setting [8]) it was 93% (active); in experiment [3] (at 50.0 µM), 94% (active); in experiment [4] (setting [7]), -10%; in experiment [4] (setting [8]), 92% (active); in experiment [4] (at 50.0 µM), 92.5% (active). The growth inhibition in experiment [5] (setting [7]) was 41%; in experiment [5] (setting [8]), 94% (active); in experiment [5] (at 50.0 µM) it was 95.3% (active); in experiment [6] (setting [7]), 8%; in experiment [6] (setting [8]), 96% (active); in experiment [6] (at 50.0 µM), 97.2% (active).
